Here are results for 93 compounds from PubChem BioAssay AID540333 (Southern Research Specialized Biocontainment Screening …, 2011).

Each structure is given as a SMILES string. The whole screen tested about 10,000 compounds, of which about 320 (3.2%) were called active. Cut-off read from the data, not from the text of the source: active = CPE inhibition mostly above about 9.1% (no sharp cut-off); inactive = mostly below about 7.2%. Shown is part of a subset that was picked to be rich in actives.

The nature of the assay: Dengue virus cytopathic effect inhibitors, cell-based, CPE readout, HTS (AID 540333). Conditions: Dengue virus CPE inhibition in host cells, at 20 µM; active compounds read high.
As to `CCCCOC(=O)/C=C/c1ccc(OC(=O)OC)c(OC(=O)OC)c1`, the CPE inhibition result was “inactive”.
For the compound `O=C(NCCc1nc2ccccc2[nH]1)c1ccc(Cl)c([N+](=O)[O-])c1`, the CPE inhibition was 0.05% (inactive).
The figure for `COc1ccc2c(c1)C(=O)N1[C@H]3c4cc(OC)ccc4OC[C@@H]3[C@H](c3ccccc3)[C@]1(C)C(=O)N2` is 7.37% (inactive); for `O=S(=O)(c1ccc(Cl)cc1)N1CCN(C(=S)Nc2ccc(F)c(Cl)c2)CC1` it is 13.6% (active).
The figure for `CC(C(=O)NC1CCCc2ccccc21)N1CCN(c2ccc(F)cc2)CC1` (stereo not drawn) is 0.305% (inactive); for `Cc1ccc(CNC(=O)c2ccc3c(c2)S(=O)(=O)c2ccccc2C3=O)o1` it is “inactive”; for `Cc1ccc(NS(=O)(=O)c2ccc(OCC(=O)NCc3ccncc3)cc2)cc1` it is 0.315% (inactive).
With `CC(CCc1ccccc1)N1CCN(Cc2ccccc2)CC1` (stereo not drawn), the CPE inhibition result was “inactive”.
`COC(=O)N(NC(=O)C(O)(c1ccccc1)c1ccccc1)c1ccc(C)cc1`: the CPE inhibition is 61.4% (active).
The figure for `CCOC(=O)CSc1ncnc2c1c(-c1ccccc1)cn2-c1ccc(OC)cc1` is 2.07% (inactive).
The figure for `COc1ccccc1-n1cc(-c2ccc(Cl)cc2)[nH]c1=O` is 0.275% (inactive); for `CCN1CCS/C1=C/C=C/C1=[N+](CC)CCS1` it is 0.14% (inactive).
As to `Cc1ccc(S(=O)(=O)N2CCCCCC2)cc1[N+](=O)[O-]`, the CPE inhibition result was “inactive”.
Take `CC(=O)N1CCC2(CC1)CC(=O)c1cc(Cl)ccc1O2`: the CPE inhibition result is “inactive”.
As for `O=S(=O)(NC1CCCCC1Nc1ccc(Cl)cc1)c1ccccc1` (stereo not drawn), the CPE inhibition is 12.2% (active).
In the case of `Cc1cccc(NC(=S)N2CCCCCC2)c1` it was 0.335% (inactive); in that of `CC1CCCN(S(=O)(=O)c2ccc(Br)s2)C1` (stereo not drawn), 0.775% (inactive).
Turning to `CCn1c(-c2c(Cl)c(C)nn2C)n[nH]c1=S`, the CPE inhibition entry is “inactive”.
The entry for `CC(=O)Oc1ccc(N(C(C)=O)S(=O)(=O)c2cc([N+](=O)[O-])ccc2C)cc1` is “inactive”; for `CC(C)(Oc1ccc(Cl)cc1)C(=O)N(Cc1ccccc1)c1ccccn1` it is 11% (active); for `Cc1ccc([N+](=O)[O-])cc1S(=O)(=O)NCCc1c(C)[nH]c2c(C)cccc12` it is 0.035% (inactive).
On to `Cc1ccc(CN2CCN(CC(=O)N/N=C/c3c[nH]c4ccccc34)CC2)cc1`, for which the CPE inhibition was 0.79% (inactive).
In the case of `COC(=O)c1c(NC(=O)CN2CCC3(O)CCCCC3C2c2cc(OC)ccc2OC)sc(C)c1C` (stereo not drawn) it was 11.8% (active); in that of `CC(C)Oc1cccc(C(=O)NC(=S)NCc2cccnc2)c1`, 2.73% (inactive); in that of `CN(C)c1ccc(NS(=O)(=O)c2ccc(Cl)cc2)cc1`, 0.45% (inactive).
Take `Cc1ccc(S(=O)(=O)NCCC(c2ccccc2)c2ccco2)cc1` (stereo not drawn): the CPE inhibition result was “inactive”.
As for `CCOC(=O)C(=O)NNc1ccc(C)cc1`, the CPE inhibition entry is “inactive”.
The figure for `CN(C)c1ccc(/C=N/NC(=S)NCc2ccco2)cc1` is 0.335% (inactive); for `Cc1nc2sc(C(c3ccc(F)cc3)N3CCN(C(=O)c4ccco4)CC3)c(O)n2n1` (stereo not drawn) it is 0.39% (inactive); for `CC12CCC(C/C1=N\N=C1\NC(=O)/C(=C\c3ccc(Cl)cc3)S1)C2(C)C` (stereo not drawn) it is 12.2% (active).
Regarding `CC(C)(C)NC(=O)C(c1cccs1)N(CC1CCCO1)C(=O)c1ccc(-c2ccccc2)[nH]1` (stereo not drawn), the CPE inhibition is 28.6% (active).
Consider `COc1ccc2c(c1)[C@H]1[C@H](CO2)[C@H](c2ccccc2)[C@]2(C)C(=O)Nc3cc(Cl)ccc3C(=O)N12`, for which the CPE inhibition is 11% (inactive).
The entry for `CNC(=S)N(Cc1cccs1)Cc1cc2cc(OC)ccc2[nH]c1=O` is “inactive”.
Consider `Cc1ccc(/C=C2\SC(=S)N(CCC(=O)NNS(=O)(=O)c3ccc(C)cc3)C2=O)cc1`, for which the CPE inhibition was 0.18% (inactive).
For the compound `CC(=O)c1c(C)[nH]c(C(=O)Nc2nc(-c3ccccc3)c(C)s2)c1C`, the CPE inhibition is 0.6% (inactive).
As for `C=CCn1c(C)cc(C(=O)COC(=O)[C@@H](NC(=O)c2ccccc2Cl)C(C)C)c1C`, the CPE inhibition result is “inactive”.
Take `CCOc1ccccc1N(CC(=O)Nc1ccc(S(=O)(=O)N2CCOCC2)cc1)S(=O)(=O)c1ccc(Cl)cc1`: the CPE inhibition was 0.98% (inactive).
On to `O=S(=O)(NC1CCCCC1Sc1ncccn1)c1ccccc1` (stereo not drawn), for which the CPE inhibition result is “inactive”.
In the case of `CCOc1ccc(Oc2c(/C=N/NC(=O)COc3ccccc3OC)c(C)nn2-c2ccccc2)cc1` it was “inactive”; in that of `Cc1ccc(OCC(=O)NCC(=O)Nc2ccc(F)c(F)c2F)c([N+](=O)[O-])n1`, 0.32% (inactive); in that of `COc1cc2c(cc1OC)CN(C(=S)Nc1c(C)cccc1C)CC2`, “inactive”.
For the compound `Cc1ccccc1OCC(=O)N/N=C1\SCC(=O)N1Cc1ccccc1`, the CPE inhibition entry was “inactive”.
Take `CC(=O)c1c(C)[nH]c(C(=O)Nc2nc(-c3ccc(-c4ccccc4)cc3)cs2)c1C`: the CPE inhibition is 4.52% (inactive).
In the case of `CCC1Nc2ncnc(N3CCN(c4ccccc4)CC3)c2N(Cc2ccc(Br)cc2)C1=O` (stereo not drawn) it was 11.1% (active).
For `O=C(Nc1cc(S(=O)(=O)N2CCCC2)ccc1OCC(F)(F)F)c1ccc(F)cc1`, the CPE inhibition entry is “inactive”.
Turning to `S=C(Nc1ccccc1Cl)N1CCCCC1`, the CPE inhibition entry is “inactive”.
The figure for `CCn1c(C)cs/c1=N\C(=S)Nc1ccccc1C` is 0.08% (inactive); for `COc1cc(CN(C2CCCCC2)S(=O)(=O)c2ccc(S(=O)(=O)N(C)C3CCCCC3)cc2)cc(OC)c1OC` it is “inactive”; for `Cc1ccccc1NC(=O)CSc1nc(N)c2c3c(sc2n1)CSC(C)(C)C3` it is 15.7% (active).
As to `CC(C)(C)C1CCC(=NNC(=O)CN(c2ccccc2)S(=O)(=O)c2ccccc2[N+](=O)[O-])CC1` (stereo not drawn), the CPE inhibition result was “inactive”.
With `COC(=O)c1ccc(COc2cccc3c2CCN(Cc2cccc(C)c2)C3=O)o1`, the CPE inhibition is 0.825% (inactive).
In the case of `O=C(COC(=O)c1cc(-c2ccccc2Cl)nc2ccccc12)Nc1ncc(C(F)(F)F)cc1Cl` it was “inactive”.
The figure for `O=C1c2cccc(OCc3ccc(F)cc3)c2CCN1Cc1ccccc1` is 11.8% (active); for `Cc1ccc(-c2nc3ccccc3c(=O)n2NC(=O)COc2ccccc2)cc1` it is 0.37% (inactive); for `CCOC(=O)[C@H]1[C@H]2COc3ccccc3[C@@H]2N2C(=O)c3cc(C)ccc3NC(=O)[C@@]12C` it is 0.17% (inactive).
As to `COCCNC(=O)c1onc(CSc2ccc(F)c(F)c2)c1C(=O)NCCOC`, the CPE inhibition result is “inactive”.
In the case of `O=C(O)CCCCCN1C(=O)/C(=C\c2ccncc2)SC1=S` it was 14.8% (active).
As to `COc1ccccc1NC(=O)c1c(Nc2ccccc2C)sc(C(=O)Nc2cccc(Cl)c2)c1N`, the CPE inhibition is 0.08% (inactive).
In the case of `O=C(COC(=O)/C=C/c1ccccc1Cl)NC(=O)Cc1ccccc1` it was 0.12% (inactive); in that of `C=CCOC(=O)C1=C(C)NC(SCC(N)=O)=C(C#N)C1c1cccs1` (stereo not drawn), 0.32% (inactive).
For `CNC(=O)CSc1nnc(SCCC(=O)O)s1`, the CPE inhibition was 0.415% (inactive).
For `Cc1c(-c2ccc(Br)cc2)nc2ccccn12`, the CPE inhibition is 1.3% (inactive).
As for `O=C(NCc1ccco1)c1ccc(Cl)c(S(=O)(=O)N2CCc3ccccc32)c1`, the CPE inhibition is 1.37% (inactive).
The figure for `O=C(NC(=S)NC1CCSC1=O)c1cccs1` (stereo not drawn) is 12.2% (active); for `CSc1sc(C)cc1/C=N/O` it is “inactive”.
The figure for `CC(C)NC(=S)NC(=O)c1ccc(-c2ccccc2)cc1` is 0.805% (inactive); for `N#Cc1ccsc1NC(=O)CN1CCN(c2ccccc2O)CC1` it is “inactive”.
In the case of `COC(=O)c1ccc(CNC(=O)COC(=O)C23CC4CC(CC(C4)C2)C3)cc1` it was “inactive”; in that of `Cc1ccc(SCC(=O)c2c(C)[nH]c3ccccc23)cc1`, “inactive”; in that of `Cc1ccc(C2(CCN)CCOC(C(C)C)C2)cc1` (stereo not drawn), 7.74% (active).
Take `CCOc1ccc(C(=O)Nc2cccc(-c3nc4ccccc4[nH]3)c2C)cc1[N+](=O)[O-]`: the CPE inhibition is 1.88% (inactive).
For `Cc1cc(C)c2c(c1)cc(C)c1nnc(SCC(=O)Nc3ccccc3N3CCOCC3)n12`, the CPE inhibition result was “inactive”.
The figure for `Cc1ccc(NS(=O)(=O)c2ccc3c(c2)C(=O)c2ccccc2C3=O)c(C)c1` is 4.82% (inactive); for `COC(=O)c1cc(NC(=S)NCc2ccc(Cl)cc2)cc(C(=O)OC)c1` it is 13.6% (active); for `O=C(CNC1=NCCC1)c1ccc(Cl)cc1` it is 0.59% (inactive).
The entry for `O=C(COC(=O)c1ccccc1Cl)NC(=O)NCc1ccccc1` is “inactive”; for `Cc1ccccc1NC(=S)NCC(c1cccnc1)N1CCOCC1` (stereo not drawn) it is “inactive”; for `CN(Cc1ccccc1)c1nc(CN2CCOCC2)nc2scc(-c3ccccc3)c12` it is 1.83% (inactive).
In the case of `COc1ccc(NCc2ccc([N+](=O)[O-])s2)c(OC)c1`, the CPE inhibition was 11.8% (active).
The entry for `O=C(NC(=S)NCC1CCCO1)c1cccs1` (stereo not drawn) is “inactive”; for `CC1(OC(=O)C2CCCC2)C(=O)C=C2C=C3CCCCN3C=C2C1=O` (stereo not drawn) it is “inactive”.
The figure for `CC(C)C(=O)NCCc1c[nH]c2ccccc12` is 0.48% (inactive).
The figure for `CCCNC(=S)N1CCN(C(c2ccccc2)c2ccccc2)CC1` is 9.31% (inactive); for `COc1ccc(NC(=O)CN2CCC(Cc3ccccc3)CC2)cc1S(=O)(=O)N1CCOCC1` it is 0.605% (inactive).
As for `Clc1ccc(-n2nnnc2CN2CCOCC2)cc1Cl`, the CPE inhibition was 0.27% (inactive).
`COC(=O)Cn1c(C(=O)N2CCCC2)cc2c1C[C@H]1CN(C(=O)c3ccccc3)[C@@](Cc3ccc(F)cc3)(C(=O)OC)[C@@H]21`: the CPE inhibition is 0.235% (inactive).
The figure for `COc1ccc(NS(=O)(=O)c2ccc(C)c(NC(=O)NC3CCCCC3)c2)cc1` is 7.27% (active).
In the case of `COCCCNCCCCOc1ccc(Br)cc1C` it was “inactive”; in that of `Cc1ccc(S(=O)(=O)N2CCCCC2)cc1C(=O)OCC(=O)NC(=O)NC12CC3CC(CC(C3)C1)C2`, 0.11% (inactive).
The figure for `COc1ccc(C)cc1NC(=O)C(OC(=O)c1cc(C)oc1C)c1ccccc1` (stereo not drawn) is 1.23% (inactive); for `CC(=O)N1CCN(CC(=O)Nc2ccccc2Sc2ccccc2)CC1` it is 0.615% (inactive).
Turning to `Cn1c(SCC(=O)N2c3ccccc3CCc3ccccc32)nnc1-c1cc2ccccc2cc1O`, the CPE inhibition is 11.1% (active).
The figure for `Cc1cccn2c(=O)c(/C=C(\C#N)C(N)=O)c(N3CCN(Cc4ccc5c(c4)OCO5)CC3)nc12` is 0.905% (inactive).
